This note sets out measurements from PubChem BioAssay (NCI).

This is part of a sample that, as a whole, favours compounds with a hit. Of some 83,000 tested, about 20% had one in any assay.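 Single-dose data. Exposure time 48 hours. Values below 10 considered active.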 Values without a mark were called inactive. Activity calls are given as the source filed them.

Among the test systems are NCI-H23 lung; NCI-H226 lung; NCI-H322M lung; HOP-62 NSCLC; NCI-H460 lung; HOP-92 NSCLC; NCI-H522 lung; A549/ATCC NSCLC; 786-0 renal; COLO 205 colon; DU-145 prostate; K-562 leukemia; MALME-3M melanoma; MDA-MB-231 breast; RXF 393 renal; SF-268 CNS; SF-295 CNS; SF-539 CNS; UACC-257 melanoma; M14 melanoma.
Experiment in all cases: NCI-60 one-dose screen, 48 h (100 = growth as untreated, 0 = no growth, -100 = all killed)
Common to all, as to conditions: 10 µM unless noted

In the case of `O=C(NC1CCCCCC1)c1ccc2c(=O)n3c(nc2c1)CCCCC3`, the growth was 97.7% with NCI-H23 lung; 106% in the experiment on NCI-H226 lung; 90.7% in the experiment on NCI-H322M lung; 99.2% with HOP-62 NSCLC; 101% with NCI-H460 lung; 84.6% in the experiment with HOP-92 NSCLC. The growth in the experiment on NCI-H522 lung is 103%; in the experiment with A549/ATCC NSCLC, 97%; with 786-0 renal, 106%; in the experiment on COLO 205 colon, 102%; in the experiment with DU-145 prostate it was 94.3%; with K-562 leukemia, 89%. Also, the growth in the experiment on MALME-3M melanoma was 91.1%; with MDA-MB-231 breast it was 100%; with RXF 393 renal, 105%; with SF-268 CNS it was 110%; in the experiment on SF-295 CNS it was 116%; in the experiment with SF-539 CNS it was 89.2%. For the same compound, the growth is 112% with UACC-257 melanoma and 110% with M14 melanoma.

For the compound `COc1cc2c(cc1OC)CC[N+](CCC[N+](C)(C)C)=C2`, the growth in the experiment on NCI-H23 lung was 106%; in the experiment on NCI-H226 lung, 104%; with NCI-H322M lung, 88.6%; in the experiment on HOP-62 NSCLC, 84%; in the experiment on NCI-H460 lung, 109%; in the experiment on HOP-92 NSCLC, 96.1%. For the same compound, the growth is 80.3% with NCI-H522 lung; 97.4% in the experiment with A549/ATCC NSCLC; 96.2% with 786-0 renal; 108% with COLO 205 colon; 108% with DU-145 prostate; 111% with K-562 leukemia. The growth in the experiment with MALME-3M melanoma is 89%; in the experiment on MDA-MB-231 breast, 115%; in the experiment on RXF 393 renal, 113%; in the experiment on SF-268 CNS, 91.7%; in the experiment with SF-295 CNS, 97%; in the experiment on SF-539 CNS, 98%. The growth with UACC-257 melanoma is 100%; in the experiment on M14 melanoma, 91.7%.

On to `CCOC(=O)c1c(NC(=S)Nc2ccc([N+](=O)[O-])cc2)sc2c1CCCCC2`, for which the growth is 69.4% with NCI-H23 lung; 70.8% with NCI-H226 lung; 83.5% in the experiment on NCI-H322M lung; 102% with HOP-62 NSCLC; 69.7% in the experiment with NCI-H460 lung; 0.0405% (active) in the experiment with HOP-92 NSCLC. For the same compound, the growth was 58.7% with NCI-H522 lung; 84.4% in the experiment with A549/ATCC NSCLC; 92.9% in the experiment on 786-0 renal; 105% in the experiment with COLO 205 colon; 89.8% with DU-145 prostate; 81.1% in the experiment on K-562 leukemia. Besides, the growth with MALME-3M melanoma was 72.7%; with MDA-MB-231 breast, 79.7%; with RXF 393 renal it was 85.6%; with SF-268 CNS, 89%; in the experiment with SF-295 CNS it was 87.2%; with SF-539 CNS, 92%. Moreover, the figures for the growth in the experiment with UACC-257 melanoma and in the experiment with M14 melanoma were 70.4% and 93.7%, respectively.

On to `CCN(CC)CCCC(Nc1c2ccc(Cl)cc2nc2ccc(OC)cc12)c1ccncc1` (stereo not given), for which the growth is 80.7% in the experiment on NCI-H23 lung; 94.5% in the experiment on NCI-H226 lung; 65.4% in the experiment on NCI-H322M lung; 83.4% in the experiment with HOP-62 NSCLC; 66% with NCI-H460 lung; 65.7% with HOP-92 NSCLC. The growth in the experiment with NCI-H522 lung was 83.3%; in the experiment on A549/ATCC NSCLC, 74.4%; with 786-0 renal it was 62.7%; in the experiment with COLO 205 colon, 69.8%; in the experiment with DU-145 prostate, 70.6%; in the experiment with K-562 leukemia, 32.6%. The growth was 76.7% in the experiment with MALME-3M melanoma; 59.3% with MDA-MB-231 breast; 65.4% with RXF 393 renal; 77.8% in the experiment on SF-268 CNS; 89.9% in the experiment on SF-295 CNS; 62.9% in the experiment with SF-539 CNS. Moreover, the growth in the experiment on UACC-257 melanoma was 114%; in the experiment on M14 melanoma, 113%.

For the compound `COc1cc(/C=N/NC(=O)c2ccc3nc(-c4ccc(Cl)cc4)[nH]c3c2)cc(OC)c1OC`, the growth with NCI-H23 lung is 53.7%; with NCI-H226 lung, 76%; with NCI-H322M lung, 87.5%; in the experiment with HOP-62 NSCLC, 81.7%; with NCI-H460 lung, 82.8%; in the experiment on HOP-92 NSCLC, 71.7%. Also, the growth is 78.3% in the experiment with NCI-H522 lung; 85.8% in the experiment on A549/ATCC NSCLC; 51.2% in the experiment on 786-0 renal; 45.7% in the experiment on COLO 205 colon; 97.4% in the experiment with DU-145 prostate; 32.7% with K-562 leukemia. Also, the growth with MALME-3M melanoma is 28.4%; in the experiment with MDA-MB-231 breast it was 103%; with RXF 393 renal, 36.3%; in the experiment on SF-268 CNS, 79.7%; in the experiment with SF-295 CNS, 44%; in the experiment with SF-539 CNS it was 43.8%. For the same compound, the growth with UACC-257 melanoma is 54.3%; with M14 melanoma, 42%.

Consider `C/C(=N\NC(=O)c1ccc(C(C)(C)C)cc1)c1ccc(O)cc1O`, for which the growth in the experiment with NCI-H23 lung is 23.7%; in the experiment on NCI-H226 lung, 25.6%; in the experiment on NCI-H322M lung it was 25.5%; in the experiment with HOP-62 NSCLC it was 20.9%; with NCI-H460 lung it was 3.99% (active); in the experiment with HOP-92 NSCLC it was 59.3%. Moreover, the growth with NCI-H522 lung is 27.5%; with A549/ATCC NSCLC, 21.5%; in the experiment with 786-0 renal, 15.3%; in the experiment on COLO 205 colon it was 7.24% (active); with DU-145 prostate, 29.3%; in the experiment with K-562 leukemia it was 12.9%. For the same compound, the growth was 28.4% in the experiment with MALME-3M melanoma; 37.4% with MDA-MB-231 breast; -9.15% (active) with RXF 393 renal; 27.6% in the experiment with SF-268 CNS; 16.2% in the experiment with SF-295 CNS; 14.7% in the experiment on SF-539 CNS. Moreover, the growth was 8.32% (active) in the experiment on UACC-257 melanoma and 23% in the experiment on M14 melanoma.

For `CCOC(=O)CC1CSC(N/N=C/c2ccc(O)cc2)=N1` (stereo not given), the growth in the experiment on NCI-H23 lung was 102%; in the experiment on NCI-H226 lung, 105%; in the experiment with NCI-H322M lung it was 98.6%; in the experiment with HOP-62 NSCLC, 91%; in the experiment with NCI-H460 lung, 112%; in the experiment with HOP-92 NSCLC it was 80.3%. The growth in the experiment with NCI-H522 lung was 97%; in the experiment with A549/ATCC NSCLC it was 102%; in the experiment on 786-0 renal, 89.9%; with COLO 205 colon, 111%; in the experiment with DU-145 prostate, 106%; in the experiment on K-562 leukemia, 99.4%. The growth in the experiment on MALME-3M melanoma is 97%; in the experiment on MDA-MB-231 breast, 113%; in the experiment with RXF 393 renal it was 111%; in the experiment on SF-268 CNS, 96.2%; in the experiment on SF-295 CNS, 99.1%; with SF-539 CNS, 95.3%. For the same compound, the growth is 108% with UACC-257 melanoma and 92% in the experiment on M14 melanoma.

`Cc1c(-c2cnc3ccc(Cl)cc3c2C(=O)O)nnn1-c1ccc(Cl)cc1`: the growth in the experiment with NCI-H23 lung is 103%; in the experiment with NCI-H226 lung, 102%; in the experiment on NCI-H322M lung, 93.6%; with HOP-62 NSCLC, 89.4%; with NCI-H460 lung, 107%; in the experiment with HOP-92 NSCLC it was 88.7%. Further, the growth is 89.1% with NCI-H522 lung; 97.1% in the experiment on A549/ATCC NSCLC; 62.7% with 786-0 renal; 93.8% in the experiment on COLO 205 colon; 114% in the experiment with DU-145 prostate; 101% in the experiment on K-562 leukemia. Besides, the growth in the experiment with MALME-3M melanoma was 99.6%; in the experiment on MDA-MB-231 breast it was 85.8%; in the experiment with RXF 393 renal, 122%; in the experiment on SF-268 CNS, 111%; in the experiment on SF-295 CNS, 97.7%; in the experiment on SF-539 CNS, 99.6%. Further, the growth is 95.9% in the experiment on UACC-257 melanoma and 69.8% in the experiment with M14 melanoma.
